{
  "source": "PubChem BioAssay (EPA / NIEHS)",
  "note": "The source made the active and inactive calls. The calls were made as follows: active = hit-call score of the fitted dose curve at least 0.9, where 1 is the maximum; inactive = score below 0.9.",
  "data": [
    {"test": "BSK_KF3CT_SRB: Viability Assessment in the BioMAP Diversity Plus: KF3CT Assay (AID 2283069);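 also: fitted for both signal gain and loss against DMSO baseline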", "conditions": "primary human keratinocytes with fibroblasts", "experimental": "BSK_KF3CT is a cell-based, multiplexed-readout assay that uses keratinocytes and foreskin fibroblasts, a human skin primary cell co-culture, with measurements taken at 24 hours after chemical dosing in a 96-well plate.BSK_KF3CT_SRB is an assay component measured in the BSK_KF3CT assay. It measures 0.1% sulforhodamine related to cell death using Sulforhodamine staining technology.Data from the assay component BSK_KF3CT_SRB was analyzed into 1 assay endpoint. This assay endpoint, BSK_KF3CT_SRB, was analyzed with bidirectional fitting relative to DMSO as the negative control and baseline of activity. Using a type of viability reporter, gain or loss-of-signal activity can be used to understand changes in the signaling. Furthermore, this assay endpoint can be referred to as a primary readout, because this assay has produced multiple assay endpoints where this one serves a signaling function. To generalize the intended target to other relatable targets, this assay endpoint is annotated to the cell morphology intended target family, where the subfamily is cell conformation.\nThe levels of cell surface (or secreted, indicated by the prefix \"s\") biomarker endpoints were measured by ELISA. Overt cytotoxicity to cells in confluent adherent cultures (all systems other than the BT system) was assessed by measuring total protein levels using sulforhodamine B (SRB) staining in parallel cultures at the time of biomarker measurements, indicated as SRB endpoints. For proliferation assays for adherent cell types, individual cell types are cultured at sub-confluence and relative cell numbers quantified by SRB staining at time points optimized for each system (48 h: 3C and CASM3C systems; 72 h: BT and HDF3CGF systems; 96 h: SAg system). SRB was performed by staining cells with 0.1% SRB after fixation with 10% TCA and reading wells at 560 nm.Viability and proliferation of PBMC (T cells) was quantified by Alamar Blue reduction for the SAg and BT systems. For PBMC viability (referred to as PBMC Cytotoxicity within the assay endpoint names), cells were plated (75,000/well in a 96-well plate) and then chemical samples added for 1 h before addition of activators, SEB and TSST-1 (20 ng/mL final concentration each). Cells were incubated for 90 h. Then, Alamar Blue (20 uL/well) (Invitrogen, Cat DAL1100) was added for 6 h, and the plates were read with a fluorescence microplate reader at 546/580 nm (excitation/emission). For PBMC proliferation, cells were plated and activated as above but incubated for only 16 h prior to addition of Alamar Blue. Plates were read after 6 h.", "values": [
      {"smiles": "NC(=S)Nc1ccccc1", "outcome": "inactive"},
      {"smiles": "COP(=S)(OC)Oc1c(Cl)cc(C)cc1Cl", "outcome": "inactive"},
      {"smiles": "COC(=O)Cc1ccccc1", "outcome": "inactive"},
      {"smiles": "O=c1[nH]c(=O)[nH]c(=O)[nH]1", "outcome": "inactive"},
      {"smiles": "CC1(C)Cc2cccc(O)c2O1", "outcome": "inactive"},
      {"smiles": "CCOP(=S)(OCC)SCCS(=O)(=O)CC", "outcome": "inactive"},
      {"smiles": "CCN1CCC2(CC1)COc1cc3c(cc12)N(C(=O)c1ccc(-c2ccc(-c4nnc(C)o4)cc2C)cc1)CC3", "AC50": "20.8 µM (active)"},
      {"smiles": "CC(C)(C)CC(C)(C)c1ccc(O)cc1", "AC50": "6.93 µM (active)"},
      {"smiles": "C=C(C)C(=O)[O][Sn]([CH2]CCC)([CH2]CCC)[CH2]CCC", "AC50": "0.282 µM (active)"},
      {"smiles": "CC(=O)C(Cl)C(=O)N(C)C", "note": "(stereo not given)", "outcome": "inactive"},
      {"smiles": "O=C(O)C(Cl)(Cl)Cl", "outcome": "inactive"},
      {"smiles": "C=CC(=O)OCCCCCC(C)C", "outcome": "inactive"},
      {"smiles": "O=C(O)CCC(F)(C(F)(F)F)C(F)(F)F", "outcome": "inactive"},
      {"smiles": "CCC(=O)C(CC(C)N(C)C)(c1ccccc1)c1ccccc1", "note": "(stereo not given)", "outcome": "inactive"},
      {"smiles": "CCOP(=S)(OCC)SCSP(=S)(OCC)OCC", "outcome": "inactive"},
      {"smiles": "CC(=O)OC(c1ccccc1)C(Cl)(Cl)Cl", "note": "(stereo not given)", "outcome": "inactive"},
      {"smiles": "CCCCCCCCc1ccc(O)cc1", "AC50": "27.7 µM (active)"},
      {"smiles": "OCc1ccco1", "outcome": "inactive"},
      {"smiles": "ClC1(Cl)C2(Cl)C3(Cl)C4(Cl)C(Cl)(Cl)C5(Cl)C3(Cl)C1(Cl)C5(Cl)C24Cl", "note": "(stereo not given)", "outcome": "inactive"},
      {"smiles": "CC12CC1(C)C(=O)N(c1cc(Cl)cc(Cl)c1)C2=O", "note": "(stereo not given)", "outcome": "inactive"},
      {"smiles": "Oc1c(I)cc(I)cc1I", "outcome": "inactive"},
      {"smiles": "COc1cc(-c2ccc(N)c(OC)c2)ccc1N", "outcome": "inactive"},
      {"smiles": "O=[N+]([O-])c1ccc(O)c([N+](=O)[O-])c1", "outcome": "inactive"},
      {"smiles": "O=C(Nc1ccc2[nH]ccc2c1)c1cc2cc(F)ccc2n1Cc1cccc(F)c1", "AC50": "5.91 µM (active)"},
      {"smiles": "Nc1ccc(-c2ccc(N)c(Cl)c2)cc1Cl", "outcome": "inactive"},
      {"smiles": "Oc1cccc2cccnc12", "AC50": "2.78 µM (active)"},
      {"smiles": "BrCCBr", "outcome": "inactive"},
      {"smiles": "COP(=S)(OC)Oc1ccc(S(=O)(=O)N(C)C)cc1", "outcome": "inactive"},
      {"smiles": "ClCC(Cl)CCl", "outcome": "inactive"},
      {"smiles": "CC(C)CCCCCCOC(=O)c1ccccc1C(=O)OCCCCCCC(C)C", "outcome": "inactive"},
      {"smiles": "CC(=O)[O][Hg][c]1ccccc1", "AC50": "0.617 µM (active)"},
      {"smiles": "CN(C)N=O", "outcome": "inactive"},
      {"smiles": "CCC(C)(C)c1ccc(O)c(C(C)(C)CC)c1", "AC50": "7.84 µM (active)"},
      {"smiles": "O=[N+]([O-])c1ccc2c3c(cccc13)CC2", "outcome": "inactive"},
      {"smiles": "CCCCCCCCC(=O)NCc1ccc(O)c(OC)c1", "outcome": "inactive"},
      {"smiles": "Nc1cccc2ccccc12", "outcome": "inactive"},
      {"smiles": "O=C1C2(Cl)C3(Cl)C4(Cl)C(Cl)(Cl)C5(Cl)C3(Cl)C1(Cl)C5(Cl)C24Cl", "note": "(stereo not given)", "AC50": "8.1 µM (active)"},
      {"smiles": "COc1cc(OC)nc(NC(=O)NS(=O)(=O)c2ncccc2C(=O)N(C)C)n1", "outcome": "inactive"},
      {"smiles": "CC(C)(C)c1cc(O)ccc1O", "AC50": "29.9 µM (active)"},
      {"smiles": "O=S(=O)(c1ccc(Cl)cc1)c1ccc(Cl)cc1", "outcome": "inactive"}
    ]}
  ]
}
